Polio RdRp inh = poliovirus RNA polymerase inhibition | actives 0.66% (n = 150,000) | % elongation, % (compound at 16.7 µg/mL) | P03300 | AID 588519 | poliovirus polymerase elongation, fluorescence polarization; active compounds read low; in the data active = % elongation below about 90%
AID504770 = E. coli YBA685 growth inhibition, screen for V. cholerae RctB inhibitors; E. coli YBA685 rctB-dependent plasmid, OD600 growth, 3 h; active compounds read low; z-score (test concentration not listed); actives 0.27% (n = 130,000); AID 504770; in the data active = z-score below about -2, passing the limit was not always enough
Mtb MenB inh = blocks the Mycobacterium tuberculosis MenB enzyme; P9WNP5; MenB enzyme assay, absorbance read-out; inhibition, % (no concentration beside the values); actives 0.43% (n = 100,000); AID 540299; in the data active = inhibition above about 21%, passing the limit was not always enough
Target sequence (P9WNP5 whole entry, looked up): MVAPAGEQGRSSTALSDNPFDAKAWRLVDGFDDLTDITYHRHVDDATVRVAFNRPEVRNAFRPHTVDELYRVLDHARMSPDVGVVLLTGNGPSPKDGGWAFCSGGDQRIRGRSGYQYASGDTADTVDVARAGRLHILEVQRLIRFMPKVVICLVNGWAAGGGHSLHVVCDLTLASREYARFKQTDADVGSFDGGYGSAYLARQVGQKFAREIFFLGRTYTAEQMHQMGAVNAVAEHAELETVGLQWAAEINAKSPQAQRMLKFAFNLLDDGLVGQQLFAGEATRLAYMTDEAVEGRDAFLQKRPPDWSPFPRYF
Mtb MbtI inh = MbtI salicylate synthase inhibition; purified MbtI enzyme, fluorescence intensity read-out; actives 0.89% (n = 100,000); inhibition, % (no concentration beside the values); AID 493033; in the data active = inhibition mostly above about 56%, no sharp cut-off; inactive = mostly below about 77%
* = called active by the depositor; i = inactive; x = no result given; ! = not confirmed by another sample. Hits are enriched below; roughly 1.4% of the tested compounds scored in any of these assays.

SMILES	Polio RdRp inh	AID504770	Mtb MenB inh	Mtb MbtI inh
Cc1ccc(C(=O)CSc2ncn[nH]2)c(C)c1	101	0.1	-2	70*
Cc1ccc2nc(CNc3ccc(Cl)cc3)cc(=O)n2c1	102	1.2	-14	-2
COc1ccc(C2C(C#N)=C(N)OC3=C2C(=O)CCC3)cc1 (configuration not stated)	102	-0.15	-19	11
O=C(O)c1ccc(COc2ccc(Cl)cc2CO)cc1	101	-0.6	1	6
COc1ccc(CNC(=O)CCNc2ccc(C)cc2)cc1	106	-0.65	-30	-7
COc1ccc(C(=O)CSC2=NCCc3ccccc32)cc1	77*	-0.55	6	67*
CCOC(=O)c1c(NC(=O)c2cc(-c3cccc(OC)c3)on2)sc2c1CCCC2	77*	x	x	x
CCCc1cc(=O)oc2cc(O)cc(O)c12	x	-0.85	x	x
Cc1ccc(-n2c(C)cc(/C=C3\SC(=O)NC3=O)c2C)cc1	100	0.7	39*	-27
Cn1c(=O)[nH]c(=O)c2c1nc1n2CCCN1c1ccccc1	101	-0.65	36*	-12
Oc1ccccc1-c1nc(N2CCCCCC2)c2ccccc2n1	102	0.1	-3	-3
Cc1cccc(NC(=O)CN(CC2CCCO2)C(=O)c2cc(-c3ccco3)nc3ccccc23)c1C (configuration not stated)	1.0*	-0.8	-7	103
CCOC(=O)c1c(-c2ccccc2)csc1NC(=O)c1cc(-c2cccc(Cl)c2)on1	84*	x	x	x
O=C(NCc1ccco1)C(c1ccccc1)N(Cc1ccco1)C(=O)Cn1nnc2ccccc21 (configuration not stated)	102	-0.5	34*	1
CC(C)(C)OC(=O)N1CCN(C2CC(=O)N(c3ccccc3)C2=O)CC1 (configuration not stated)	103	0.6	-3	5
C[N+]1(C)CCOC12CCCCC2	99	0.7	45*	-4
Cc1ccccc1C(=O)Nc1ccc(-c2nc3ccccc3o2)cc1	100	0.6	2	67
Cc1cc(NCCN2CCCCC2)c2ccc3ccccc3c2n1	69*	1.1	-1	i
O=C(CSc1cccc[n+]1[O-])c1ccccc1F	98	1.1	-46	22
CCCCC1C(=O)N(c2ccccc2)N(c2ccc(O)cc2)C1=O (configuration not stated)	101	0.35	-10	84*!
Cc1ccc2nc(N=C(N)N)nc(C)c2c1	101	0.65	8	26
CC(C)(CNc1nsc2ccccc12)N1CCOCC1	89*	-0.85	2	50
COC1=CC(=O)C(C)=CC1=O	x	-3.1*	x	x
CCN1CN=C(Nc2nc(C)c3cc(C)ccc3n2)NC1	101	-0.8	-12	9
CCOC(=O)Oc1cc2oc(=O)sc2cc1Cl	98	-0.15	6	22
SMILES	Polio RdRp inh	AID504770	Mtb MenB inh	Mtb MbtI inh
CCS(=O)(=O)c1ccc2oc(SCC(=O)CSc3nc4cc(S(=O)(=O)CC)ccc4o3)nc2c1	110	0.3	45*	8
Cc1nn(-c2ccccc2)c2c1N(CC(=O)N1CCCCC1)C(=O)CS2	100	0.3	13	5
CCOC(=O)c1c(-c2ccc(C)cc2)csc1NC(=O)c1cc(-c2ccc(OC)cc2)on1	105	x	x	x
O=C(CSc1n[nH]c(Cc2ccccc2)n1)NC1CCCCC1	98	0.85	-9	-9
CCC(CC)NC(=O)COc1ccc(Cl)cc1Cl	101	0.15	x	-4
O=C(O)c1c(CN2CCN(c3ccccc3)CC2)c(O)c2ccccc2c1O	86*	1.5	-28	0
COc1nc(NC(=O)NS(=O)(=O)Nc2cccc3cccnc23)nc(OC)n1	79*	0.55	7	2
CN(C)S(=O)(=O)c1ccc(S(=O)(=O)N2CCC(c3nc4ccccc4s3)CC2)cc1	102	-0.75	29*	2
Cc1ccccc1NC(=S)N/N=C/c1ccc(O)cc1O	81*	1.9	-59	21
COc1ccc2o/c(=N\O)c(C(N)=O)cc2c1	102	1.4	-81	102*
O=c1oc(-c2cc3ccccc3s2)ns1	85*	-0.25	-19	x
CSCc1ccc(C(=O)N2CCN(C(=O)c3ccccc3)CC2)cc1	100	1	-15	3
COc1ccc2nc(N=C(N)N)nc(C)c2c1	65*	0.7	4	x
Cc1[nH]n(-c2ccc(Cl)cc2)c(=O)c1C=O	100	-0.3	5	71*
CSc1ccc(S(=O)(=O)N(C)C)cc1	101	-0.45	-10	-13
CCC(=O)C1(Sc2nc3ccccc3[nH]2)CC(C)(C)OC1=O (configuration not stated)	102	-0.4	-10	102*
Oc1c(Cl)cc(Cl)c2cccnc12	98	-1.2	-8	-12
CC1=C(C)C(=O)C(NCC2CCCO2)=CC1=O (configuration not stated)	70*	-0.35	-119	20
